Assay outcomes deposited in PubChem by National Center for Advancing Translational Sciences (NCATS).
JMJD2A Tudor inh = inhibitors of human JMJD2A Tudor domain. AID 504339. AlphaScreen JMJD2A-Tudor / H3K4me3 peptide binding. hit rate 4.4% among 390,000. Potency, µM (series often up to 114 µM), most hits filed as inhibitors; also: nearly all actives have a fitted effect of over 50% in size
G9a block = inhibitors of human histone lysine methyltransferase G9a; G9a H3K9 monomethylation, AlphaScreen, 2 h; Potency, µM (series often up to 102 µM), hits mostly inhibitors; hit rate 8.8% among 350,000; also: nearly all actives have a fitted effect of over 75% in size
Target sequence (Q96KQ7 913-1193 limits assumed): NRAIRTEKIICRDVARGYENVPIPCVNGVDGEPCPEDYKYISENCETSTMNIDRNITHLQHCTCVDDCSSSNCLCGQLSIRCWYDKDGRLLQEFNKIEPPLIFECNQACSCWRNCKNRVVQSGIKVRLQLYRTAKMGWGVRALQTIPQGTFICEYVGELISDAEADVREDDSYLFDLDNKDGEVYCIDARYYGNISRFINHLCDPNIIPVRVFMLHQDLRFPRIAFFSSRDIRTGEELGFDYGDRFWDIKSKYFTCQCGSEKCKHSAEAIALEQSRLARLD
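Readings reflect AlphaScreen signal from monomethyl-H3K9 antibody detection. HMT at 20 nM; substrate b-H3K9 500 nM; cofactor SAM 20 uM; 2 h RT reaction; compounds tested as titrations in qHTS with 15 min preincubation.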
BAZ2B inh = inhibitors of human BAZ2B bromodomain; Q9UIF8; AlphaScreen BAZ2B-H3K14Ac peptide displacement; Potency, µM (top dose mostly 114 µM), actives largely listed as inhibitors; hit rate 4.4% among 360,000; also: nearly all actives have a fitted effect of over 60% in size
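Compounds, titrated to a top concentration of 110 uM, were incubated 30 min at room temperature with preformed BAZ2B/acetyl-K14 H3 peptide complex (50 nM each). Proximity signal was measured by AlphaScreen after 20 min with beads.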
L3MBTL1 inh = blocks human L3MBTL1. AlphaScreen L3MBTL1–H3K9me1 peptide binding. Potency, µM (highest dose often 57.1 µM), actives largely listed as inhibitors. hit rate 0.66% among 230,000. AID 485360; also: nearly all actives have a fitted effect of over 60% in size
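AlphaScreen assay: L3MBTL1 (50 nM final) was preincubated 30 min at room temperature with biotinylated H3(1-15)K9me1 peptide (75 nM final), then 30 min with library compounds; streptavidin donor and nickel chelate acceptor beads (10 ug/mL final) added, 30 min dark.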
HP1b binding inh = HP1-beta chromodomain-methylated histone interaction inhibition; P83916; AlphaScreen HP1-beta / biotin-H3K9me3 peptide binding; Potency, µM (doses to about 114 µM), most hits filed as inhibitors; hit rate 0.56% among 390,000; also: nearly all actives have a fitted effect of over 70% in size
Target sequence (P83916 whole entry, looked up): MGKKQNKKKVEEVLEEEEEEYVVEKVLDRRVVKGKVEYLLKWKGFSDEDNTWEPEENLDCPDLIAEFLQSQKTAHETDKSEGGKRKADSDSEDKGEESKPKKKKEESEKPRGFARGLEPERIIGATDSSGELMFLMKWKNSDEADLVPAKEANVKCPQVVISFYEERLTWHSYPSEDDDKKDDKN
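Compound inhibition of the preformed complex between 50 nM HP1-beta and 50 nM biotinylated H3K9me3 peptide was read by AlphaScreen. Buffer was PBS pH 7.4 with 0.01% Tween-20. Incubations ran 30 min at room temperature, with 10 ug/mL donor/acceptor beads.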
Of the large screens only hits and unclear results are named; the others gave an inactive call; ! = not active in a repeat. Rows were chosen to be rich in hits. Some 11% of all compounds tested hit in one or more screens of this group. Calls follow the shape of the dose curve; as a rule, active = well fitted inhibition curve with a large enough effect; inconclusive = small, poorly fitted or top-dose-only effect; inactive = no such curve, though single readings can be large or run the other way.

O=C(c1csnn1)N1CCC2(CCCN(Cc3cc(C(F)(F)F)cc(C(F)(F)F)c3)C2)CC1	none (no result: JMJD2A Tudor inh, BAZ2B inh, L3MBTL1 inh, HP1b binding inh)
Cc1ccc(C(C)C)c(OCCSc2nc3ccccc3n2CC(O)CO)c1 (stereo not given)	none (no result: L3MBTL1 inh)
CCCN(CCC)CC(O)Cn1cc(/C=C/C(=O)c2ccc(OC)cc2)c2ccccc21 (stereo not given)	JMJD2A Tudor inh 45µM, BAZ2B inh inconclusive (no result: L3MBTL1 inh)
C=CCSC1=N/C(=C\c2ccc(C(=O)O)cc2)C(=O)S1	G9a block 45µM
CCOC(=O)c1c(CN2CCN(C)CC2)n(C)c2cc(Br)c(OC)cc12	none
O=C(CSc1ccc(-c2ccco2)nn1)N1CCCC1	G9a block inconclusive (no result: L3MBTL1 inh)
CC[n+]1c(/C=C(/C)SC)sc2ccccc21	G9a block 44.7µM, BAZ2B inh inconclusive
S=c1[nH]nc(COc2cccc3ccccc23)n1Cc1ccccc1	none
Cc1cccc(Cn2nnc3c2C(=O)c2ccccc2C3=O)c1	G9a block inconclusive, BAZ2B inh 12.6µM
Cc1ccc(S(=O)(=O)CCc2nnc(NC(=O)CCl)s2)cc1C	G9a block 79.4µM
CC(=O)Nc1ccc(S(=O)(=O)Nc2cccc(-n3cnnn3)c2)cc1	none (no result: L3MBTL1 inh)
CCC(c1nnnn1CCOC)N1CCN(C(=O)c2ccco2)CC1 (stereo not given)	JMJD2A Tudor inh inconclusive, BAZ2B inh 50µM (no result: G9a block)
O=c1[nH]c(=O)c2[nH]c(=S)n(-c3ccccc3)c2[nH]1	JMJD2A Tudor inh 40µM (no result: G9a block, BAZ2B inh, L3MBTL1 inh)
Cc1cc(C(=O)CN2C(=O)NC(Cc3c[nH]c4ccccc34)C2=O)c(C)n1C (stereo not given)	JMJD2A Tudor inh inconclusive, G9a block 50µM, BAZ2B inh 50µM, L3MBTL1 inh inconclusive
NC(=O)CC[C@@H]1NC(=O)C(Cc2ccc(O)cc2)NC(=O)c2cc([N+](=O)[O-])cc(F)c2NCCC[C@@H](C(N)=O)NC1=O (stereo not given in full)	G9a block 50µM, BAZ2B inh inconclusive (no result: JMJD2A Tudor inh, HP1b binding inh)
C=CCc1c(C)[nH]c2c(OC)cccc2c1=S	JMJD2A Tudor inh inconclusive, G9a block 4µM
Cc1ccc(/C=C(\CCC(=O)O)c2nc3ccccc3s2)cc1[N+](=O)[O-]	none
CN(CCO)c1nc(-c2cccs2)nc2ccccc12	none (no result: G9a block, BAZ2B inh, L3MBTL1 inh)
COc1ccc(C2CC(=O)c3c([nH]c(C(=O)OC4CCCCCC4)c3C)C2)cc1OC (stereo not given)	none (no result: L3MBTL1 inh)
O=C1NCCN/C1=C\C(=O)c1ccc(Br)cc1	G9a block 50µM
CC(=O)c1ccc(S(=O)(=O)Nc2cccc(-n3cnnn3)c2)cc1	JMJD2A Tudor inh inconclusive, G9a block 40µM, BAZ2B inh 50µM (no result: L3MBTL1 inh)
CN1Cc2c(N)cccc2[C@H](c2ccccc2)C1	none (no result: JMJD2A Tudor inh, BAZ2B inh, L3MBTL1 inh, HP1b binding inh)
Cc1ccc(NC(=O)CCl)cc1S(=O)(=O)N1CCCCCC1	G9a block inconclusive (no result: BAZ2B inh)
COCCCNC(=S)N/N=C/c1ccccc1O	JMJD2A Tudor inh 56.2µM, BAZ2B inh 10µM, L3MBTL1 inh inconclusive (no result: G9a block)
COC(=O)c1cc(S(=O)(=O)N2CCN(c3ccccc3F)CC2)c[nH]1	none (no result: L3MBTL1 inh)
N#C/C(=C\C=C\c1ccccc1)c1nc(-c2ccc3c(c2)OCO3)cs1	L3MBTL1 inh inconclusive
O=C(CNC(=O)c1cccc(Cl)c1)OC(C(=O)Nc1cc(C(F)(F)F)ccc1Cl)c1ccccc1 (stereo not given)	none (no result: G9a block, BAZ2B inh, L3MBTL1 inh, HP1b binding inh)
COCC(=O)Nc1ccc(S(=O)(=O)NCC2CCCO2)cc1 (stereo not given)	none
COCCOC(=O)C1=C(C)N=C2SCCC(=O)N2C1c1ccc(OCc2ccccc2)c(OC)c1 (stereo not given)	none (no result: L3MBTL1 inh)
CCCN(CCC)CCCNC(=S)Nc1ccc2nc(N3CCCC3)cc(C)c2c1	JMJD2A Tudor inh inconclusive, G9a block 39.8µM (no result: L3MBTL1 inh)
NS(=O)(=O)c1ccc(NC(=O)c2ccc(CNS(=O)(=O)c3cc(C(F)(F)F)ccc3Cl)cc2)cc1	none (no result: G9a block)
C[C@H](NC(=O)c1nc[nH]c1C(=O)N[C@@H](Cc1ccccc1)C(=O)OC(C)(C)C)C(=O)OC(C)(C)C	none (no result: L3MBTL1 inh)
Cc1cccc(C(=O)NC(=S)NNC(=O)c2ccccc2Cl)c1	G9a block 7.9µM
O=C(NCCCn1ccnc1)C(=O)NCC(c1cccnc1)N1CCN(c2ccccc2)CC1 (stereo not given)	JMJD2A Tudor inh 56µM, G9a block inconclusive, BAZ2B inh 50µM
Cc1nn(C)cc1-c1n[nH]c(=S)n1-c1ccc(F)cc1	JMJD2A Tudor inh 5.6µM, G9a block 10µM
CNC(=O)OCc1cccc(COC(=O)NC)n1	G9a block 44.7µM!, BAZ2B inh inconclusive
COc1ccc(-c2nc(-c3cccs3)c(-c3cccs3)[nH]2)cc1OC	none (no result: L3MBTL1 inh)
O=C(C[n+]1cccc(CNC(=O)c2ccc(OC(F)F)cc2)c1)Nc1ccc(F)cc1	none
Cc1cccc(COCC(Cc2ccccc2)N2CCN(C(=O)c3ccc(Cl)c(Cl)c3)CCC2=O)c1 (stereo not given)	none
Cc1c(C)n(C)c2ccc(C(=O)NCCCN3CCOCC3)cc12	JMJD2A Tudor inh inconclusive (no result: L3MBTL1 inh)
COc1cccc(C(=O)NCCS(=O)(=O)NCc2ccco2)c1	G9a block 20µM
CNC(=O)C(Sc1nc(C)nc2c1oc1ccccc12)C(C)=O (stereo not given)	G9a block 18µM (no result: L3MBTL1 inh)
O=C(Nc1ccccc1C(=O)OCc1cc(=O)n2c3c(sc2n1)CCCC3)c1cccc(Cl)c1	none (no result: L3MBTL1 inh)
CCOC(=O)/C(C#N)=C1\CCCN1CC(N)=S	G9a block 18µM
COc1ccccc1C1=NNC(=Nc2cccc(S(=O)(=O)N(C)C)c2)SC1	G9a block 16µM, BAZ2B inh inconclusive, L3MBTL1 inh inconclusive, HP1b binding inh inconclusive
Cc1ccc2c(=O)cc(C(=O)Nc3ccc(S(=O)(=O)N4CCCCCC4)cc3)oc2c1C	none (no result: L3MBTL1 inh)
Cc1ccc(CN2C(=O)C3(c4ccccc42)N(c2ccc(C)c(Cl)c2)C(=O)CS3(=O)=O)cc1 (stereo not given)	none (no result: L3MBTL1 inh)
Cc1ccc(C)c(NC(=O)Nc2csc3c2CCCC3)c1	none (no result: L3MBTL1 inh)
CCN(CC)C(=O)CN1CCN(c2ncccn2)CC1	JMJD2A Tudor inh 4.47µM, G9a block 5.62µM, BAZ2B inh 25.1µM, HP1b binding inh inconclusive
S=C(NCC1CCCO1)c1ccc(Br)cc1 (stereo not given)	G9a block 8.9µM, HP1b binding inh inconclusive
CCCCCCCCc1nc(=S)[nH][nH]1	JMJD2A Tudor inh inconclusive, G9a block 0.89µM, HP1b binding inh inconclusive
Cc1oc(-c2ccc(C(=O)Nc3cccc(C(F)(F)F)c3)cc2)nc1CSc1ccccc1	none (no result: L3MBTL1 inh)
CCn1cc(C(=O)N(C)c2ccc(C(C)C)cc2)c2cc(OC)c(OC)cc2c1=O	none (no result: L3MBTL1 inh)
Cc1sc(-c2cc3ccccc3oc2=O)nc1-c1ccc(Cl)cc1	none (no result: L3MBTL1 inh)
